According to paper PMC8769072, “Proteome‐scale mapping of binding sites in the unstructured regions of the human proteome” (Molecular Systems Biology, 2022):

Experiments:
[1] = biological target: TNKS 174-649, O95271
[2] = biological target: TSG101 1-145, Q99816
TSG101 1-145, Q99816, sequence (Q99816 1-145): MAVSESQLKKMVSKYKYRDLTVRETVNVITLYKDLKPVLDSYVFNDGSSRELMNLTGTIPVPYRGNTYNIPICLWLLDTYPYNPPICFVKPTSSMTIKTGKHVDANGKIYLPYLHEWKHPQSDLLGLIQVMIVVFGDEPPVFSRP

TNKS 174-649, O95271, sequence (O95271 174-649): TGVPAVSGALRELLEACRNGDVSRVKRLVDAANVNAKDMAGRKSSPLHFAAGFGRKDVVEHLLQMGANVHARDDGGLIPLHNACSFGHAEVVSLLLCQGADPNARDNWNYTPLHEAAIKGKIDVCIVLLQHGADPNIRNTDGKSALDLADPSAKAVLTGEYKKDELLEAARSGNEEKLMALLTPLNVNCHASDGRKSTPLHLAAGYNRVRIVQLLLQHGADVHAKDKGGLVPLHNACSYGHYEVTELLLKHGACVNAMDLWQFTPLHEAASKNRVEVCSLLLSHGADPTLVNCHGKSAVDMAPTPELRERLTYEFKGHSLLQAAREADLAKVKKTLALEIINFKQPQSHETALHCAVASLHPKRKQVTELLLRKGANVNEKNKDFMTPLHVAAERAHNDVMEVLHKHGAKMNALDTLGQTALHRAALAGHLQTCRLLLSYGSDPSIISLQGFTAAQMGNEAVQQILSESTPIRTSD

Row | Binder | selected by phage display [1] | selected by phage display [2]
1 | SPQFVGNLRESPLGQE [CCNH, P51946] | confidence 2 (active) | –
2 | RVVDGAEMALPGLATQ [KIF26B, Q2KJY2] | confidence 2 (active) | –
3 | ATGSDPLWQRLEPAGH [PLCH2, O75038] | confidence 4 (active) | –
4 | GTREDPAGQETTAITN [LINC01547, P58512] | confidence 2 (active) | –
5 | LPSAPGAEQTAGSLLY [E2F3, O00716] | – | confidence 2 (active)
6 | GGRTPAARDSIVREVI [MTHFD1L, Q6UB35] | confidence 2 (active) | –
7 | MMVESASETIRSAPSG [FOXP4, Q8IVH2] | confidence 3 (active) | –
8 | AVGASAPSAPTAHPQP [DCAF1, Q9Y4B6] | – | confidence 2 (active)
9 | EHAELAPPAPSAPSWG [SHKBP1, Q8TBC3] | – | confidence 3 (active)
10 | HGDGEVRQPPVGIAVA [BAHCC1, Q9P281] | confidence 2 (active) | –
11 | PQLPHLQRSPPDGQSF [SH3BP2, P78314] | confidence 2 (active) | –
12 | SVERMGSGIERMGPLG | confidence 4 (active) | –
13 | GGGPDRLEPEMVRMVV [NAB2, Q15742] | confidence 2 (active) | –
14 | REAPEGMASSLGALNL [CACNA1S, Q13698] | confidence 4 (active) | –
15 | VTLPTAPNMNSEPTLQ [MFSD6, Q6ZSS7] | – | confidence 3 (active)
16 | RQEALGAEHNSSALLP [AKAP13, Q12802] | confidence 3 (active) | –
17 | PSAPDMEDFGLVKLPH [POLE, Q07864] | – | confidence 2 (active)
18 | QYVTREPPEGSLLDVD [FAM83H, Q6ZRV2] | confidence 2 (active) | –
19 | PSALPSVPEPSAPAAP [TRIM47, Q96LD4] | – | confidence 3 (active)
20 | SLIERGAAAGSEDAVK [SPTAN1, Q13813] | confidence 2 (active) | –
21 | VTSSPIRGAGDGMETE [BLZF1, Q9H2G9] | confidence 2 (active) | –

Row | Binder | selected by phage display [1] | selected by phage display [2]
22 | LFLPRTEADGKSYVKY [ENDOG, Q14249] | confidence 4 (active) | –
23 | EVLASAPPLPPSTAAP [WASH4P, A8MWX3] | – | confidence 3 (active)
24 | VPGLGGPGESRHEPLG [HOXA13, P31271] | confidence 2 (active) | –
25 | MSGLVLGQRDEPAGHR [KLC4, Q9NSK0] | confidence 2 (active) | –
26 | TAAIPSAPVLPPPPVH [YLPM1, P49750] | – | confidence 4 (active)
27 | RGLVDGGEAVEARLRD [CGN, Q9P2M7] | confidence 3 (active) | –
28 | TLNERLAAEGQAIDGA [WDR37, Q9Y2I8] | confidence 3 (active) | –
29 | PTPTAPLLPPQPATPL [EP300, Q09472] | – | confidence 2 (active)
30 | PSAPLPFVPPPAVPSV [PRRC1, Q96M27] | – | confidence 4 (active)
31 | ARQEPQGQEHQVDNTV [AMOTL1, Q8IY63] | confidence 3 (active) | –
32 | VVVPSAPEVQETTRML [NEO1, Q92859] | – | confidence 2 (active)
33 | SQPSAPDFVQRGFDSF [UTRN, P46939] | – | confidence 2 (active)
34 | DIRGLAAGSAETLPAN [PPFIA1, Q13136] | confidence 2 (active) | –
35 | TSVVGFSADGMRPEAI [MAP4K4, O95819] | confidence 2 (active) | –
36 | AEASAPPAPELFSPPV [EME1, Q96AY2] | – | confidence 2 (active)
37 | DELRMEPLGLEGLNML [CRTC2, Q53ET0] | confidence 3 (active) | –
38 | QERLIPLGHASKSAPM [ERRFI1, Q9UJM3] | confidence 2 (active) | –
39 | LPPAEAVRWAPVGAVA [RUNDC1, Q96C34] | confidence 4 (active) | –
40 | AEPSAPSLPAGPTGVE [TMEM131L, A2VDJ0] | – | confidence 3 (active)
41 | SLPHTPTTPTAPLTPV [FOXP1, Q9H334] | – | confidence 3 (active)
42 | DYVLTYNYEGRGSPAG [DSC3, Q14574] | confidence 2 (active) | –

Row | Binder | selected by phage display [1] | selected by phage display [2]
43 | VGAKALPTAPPPPPLP [INF2, Q27J81] | – | confidence 3 (active)
44 | MARPDPSAPPSLLLLL [FZD5, Q13467] | – | confidence 2 (active)
45 | EEDADTMRLQPIGRDK [RSF1, Q96T23] | confidence 3 (active) | –
46 | QTIERMGSGVERMGPA | confidence 3 (active) | –
47 | LDMHTVTREEGEGMET [GCC2, Q8IWJ2] | confidence 3 (active) | –
48 | PVVPTAPELQPSTSTD | – | confidence 3 (active)
49 | IGRISAEGGEQVERVV [APOL2, Q9BQE5] | confidence 3 (active) | –
50 | SVLQPGIAMETRGLAD [CNGA3, Q16281] | confidence 2 (active) | –
51 | AQVLSQRLEAEGLSTL [LENG9, Q96B70] | confidence 2 (active) | –
52 | YLSFRSVGDGLSTSAV [CSB-PGBD3, P0DP91] | confidence 3 (active) | –
53 | SVAKAVQASAPADERI [STOX1, Q6ZVD7] | – | confidence 3 (active)
54 | EPWLDRVIQGSSTSSS [DIP2A, Q14689] | confidence 3 (active) | –
55 | ERSSGDGEELERLTKP [SLC35A5, Q9BS91] | confidence 3 (active) | –
56 | VTVVPTAPDPVPADSV [CABIN1, Q9Y6J0] | – | confidence 3 (active)
57 | EVHTAPSAPLAFGSQQ [ZNF589, Q86UQ0] | – | confidence 3 (active)
58 | GGLDGPRLAIPGMDGG [PAN3, Q58A45] | confidence 3 (active) | –
59 | AQQALERTPGDGLATM [THAP4, Q8WY91] | confidence 3 (active) | –
60 | RTESIRWLIPGQEQEH [TXNDC15, Q96J42] | confidence 3 (active) | –
61 | PTAPELRPSTSTDRPV | – | confidence 3 (active)
62 | EERPEVLGQRSTDVVD [STK36, Q9NRP7] | confidence 2 (active) | –
